Experimental data from PubChem BioAssay (NCI).
About 79,000 compounds went through this panel and 15% of them were active in at least one assay; those are over-represented in the sample as a whole. Active and inactive are the calls of the source. No stated cut-off is given here; in the data, active means growth inhibition above about 70%; inactive means the rest.

What was measured:
[1] = NCI Yeast Anticancer Drug Screen. Data for the rad50 strain (AID 155);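 further: 0% = growth of vehicle-only cultures of the same strain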; conditions: S. cerevisiae rad50 strain growth inhibition, hits give high values
Method in brief: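 A DNA repair-deficient yeast mutant serves as the test organism; compound-induced growth inhibition is calculated against vehicle-treated cells.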

[2] = NCI Yeast Anticancer Drug Screen. Data for the mec2-1 strain (AID 157); conditions: S. cerevisiae mec2-1 strain, hits give high values
Method in brief: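 Cells of the genetically defined mec2-1 yeast strain are incubated with test compound. Inhibition of growth is calculated against vehicle-treated controls.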

[3] = NCI Yeast Anticancer Drug Screen. Data for the sgs1 mgt1 strain (AID 161);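 further: 0% = growth of cultures given vehicle only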; conditions: S. cerevisiae sgs1 mgt1 strain, hits give high values
Method in brief: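 Test agents were incubated with a DNA-repair-mutant yeast strain. Growth was then read and compared against vehicle-treated controls.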

[4] = NCI Yeast Anticancer Drug Screen. Data for the cln2 rad14 strain (AID 165);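 further: 0% = growth equal to vehicle treated cultures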; conditions: S. cerevisiae cln2 rad14 strain, hits give high values
Method in brief: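 The screen exposed genetically defined yeast (cln2 rad14) to test compounds and scored growth inhibition relative to vehicle-treated controls.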

[5] = NCI Yeast Anticancer Drug Screen. Data for the bub3 strain (AID 167); conditions: S. cerevisiae bub3 mutant strain, hits give high values
Method in brief: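 Inhibition values come from growth of compound-treated mutant yeast normalised to vehicle-treated controls.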

[6] = NCI Yeast Anticancer Drug Screen. Data for the mlh1 rad18 strain (AID 175); conditions: S. cerevisiae mlh1 rad18 strain growth inhibition, hits give high values
Method in brief: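 Compound-treated yeast growth, normalised to vehicle controls. Strain bears defined DNA repair mutations.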

[7] = at 5.0 µM (retest, dose inferred, filed as 0.5)
[8] = at 50.0 µM (retest, dose inferred, filed as 5.0)

Measured: growth inhibition

c1csc(-c2nccc3c2[nH]c2ccccc23)c1
active: [1]; [8] 92% | [1]; at 50.0 µM 88% | [2]; [8] 94% | [2]; at 50.0 µM 92.8% | [3]; [8] 95% | [3]; at 50.0 µM 90.2% | [4]; [8] 83% | [4]; at 50.0 µM 91% | [5]; [8] 97% | [5]; at 50.0 µM 91.3% | [6]; [8] 94% | [6]; at 50.0 µM 86.7%
inactive: [1]; [7] -18% | [2]; [7] -17% | [3]; [7] -29% | [4]; [7] -13% | [5]; [7] -42% | [6]; [7] -19%

COc1ccc(SSc2ccc(OC)n[n+]2[O-])[n+]([O-])n1
active: [1]; [7] 98% | [1]; [8] 99% | [1]; at 50.0 µM 99.3% | [2]; [7] 98% | [2]; [8] 100% | [2]; at 50.0 µM 99.7% | [3]; [7] 93% | [3]; [8] 99% | [3]; at 50.0 µM 98.8% | [4]; [8] 97% | [4]; at 50.0 µM 98.3% | [5]; [8] 99% | [5]; at 50.0 µM 99.5% | [6]; [7] 72% | [6]; [8] 99% | [6]; at 50.0 µM 99.5%
inactive: [4]; [7] 57% | [5]; [7] 59%

c1ccc(CC[n+]2csc3ccccc32)cc1
inactive: [1]; [7] -2% | [1]; at 50.0 µM 57% | [2]; [7] 0% | [2]; at 50.0 µM 50.5% | [3]; [7] -2% | [3]; at 50.0 µM 36.3% | [4]; [7] -8% | [4]; [8] 35% | [4]; at 50.0 µM 31.8% | [5]; [7] 0% | [5]; at 50.0 µM 63.8% | [6]; [7] -2% | [6]; at 50.0 µM 54.6%
active: [1]; [8] 73% | [2]; [8] 84% | [3]; [8] 81% | [5]; [8] 90% | [6]; [8] 83%

S=C=NCCCCCCN=C=S
inactive: [1]; [7] 36% | [2]; [7] 41% | [3]; [7] 59% | [4]; [7] 21% | [5]; [7] 58%
active: [1]; [8] 99% | [1]; at 50.0 µM 99.6% | [2]; [8] 99% | [2]; at 50.0 µM 99.5% | [3]; [8] 99% | [3]; at 50.0 µM 99.3% | [4]; [8] 99% | [4]; at 50.0 µM 99.3% | [5]; [8] 99% | [5]; at 50.0 µM 99.3% | [6]; [7] 79% | [6]; [8] 99% | [6]; at 50.0 µM 99.2%

COC(=O)c1ccc(C)cc1C1CN=NC12Cc1cccc(C)c1C2=O (stereo not given)
inactive: [1]; [7] 1% | [1]; [8] 9% | [1]; at 50.0 µM 26.8% | [2]; [7] -1% | [2]; [8] 10% | [2]; at 50.0 µM 24.9% | [3]; [7] 16% | [3]; [8] 22% | [3]; at 50.0 µM 8.65% | [4]; [7] 5% | [4]; [8] 10% | [5]; [7] -2% | [5]; [8] 23% | [5]; at 50.0 µM 41.8% | [6]; [7] -1% | [6]; [8] 6% | [6]; at 50.0 µM 2.55%
active: [4]; at 50.0 µM 83.5%

CCN(CC)c1ccc(NC(CC(O)c2ccccc2)c2ccccc2)cc1 (stereo not given)
inactive: [1]; [7] -14% | [1]; [8] 1% | [1]; at 50.0 µM -24% | [2]; [7] -3% | [2]; [8] -1% | [2]; at 50.0 µM 5.8% | [3]; [7] -5% | [3]; [8] 5% | [3]; at 50.0 µM -0.8% | [4]; [7] -5% | [4]; [8] -3% | [4]; at 50.0 µM 51.5% | [5]; [7] -4% | [5]; [8] 2% | [5]; at 50.0 µM 21.1% | [6]; [7] -5% | [6]; [8] -7% | [6]; at 50.0 µM 24.5%

C=C1C(=O)OC2CC3(C)CC(O)C(O)C(=C)C3CC12 (stereo not given)
inactive: [1]; [7] 0% | [1]; [8] 6% | [2]; [7] 1% | [2]; [8] 6% | [3]; [7] -1% | [3]; [8] 14% | [4]; [7] -2% | [4]; [8] 5% | [5]; [7] 0% | [5]; [8] 8% | [6]; [7] 1% | [6]; [8] 9%
active: [1]; at 50.0 µM 91.2% | [2]; at 50.0 µM 94.7% | [3]; at 50.0 µM 93.1% | [4]; at 50.0 µM 91.5% | [5]; at 50.0 µM 93% | [6]; at 50.0 µM 92.2%

COC(=O)C1(COCc2ccccc2)CCCC2OC21 (stereo not given)
active: [5]; [8] 79%
inactive: [1]; [7] 16% | [1]; [8] -2% | [1]; at 50.0 µM 2.95% | [2]; [7] 6% | [2]; [8] -4% | [2]; at 50.0 µM -5.2% | [3]; [7] -31% | [3]; [8] -2% | [3]; at 50.0 µM 10.4% | [4]; [7] 19% | [4]; [8] 43% | [4]; at 50.0 µM -2.55% | [5]; [7] 5% | [5]; at 50.0 µM 2.45% | [6]; [7] 9% | [6]; [8] 10% | [6]; at 50.0 µM 6.5%

CCOC(=O)N1C=C(C(=O)OC)C(c2ccccc2)C(C(=O)OC)=C1
inactive: [1]; [7] 4% | [1]; [8] 6% | [1]; at 50.0 µM -15.2% | [2]; [7] 0% | [2]; [8] 20% | [2]; at 50.0 µM -9.35% | [3]; [7] 5% | [3]; [8] 14% | [3]; at 50.0 µM -6.3% | [4]; [7] -5% | [4]; [8] 4% | [4]; at 50.0 µM 32.6% | [5]; [7] 8% | [5]; [8] 35% | [5]; at 50.0 µM -4.25% | [6]; [7] 2% | [6]; [8] 20% | [6]; at 50.0 µM 1.25%

NC(=S)C(=S)N/C=C(/c1ccc(Cl)cc1)S(=O)(=O)Cc1ccc(Cl)cc1
inactive: [1]; [7] 1% | [2]; [7] -17% | [3]; [7] -3% | [4]; [7] -19% | [5]; [7] 21% | [6]; [7] 4%
active: [1]; [8] 98% | [1]; at 50.0 µM 97.3% | [2]; [8] 99% | [2]; at 50.0 µM 96.2% | [3]; [8] 98% | [3]; at 50.0 µM 96.8% | [4]; [8] 97% | [4]; at 50.0 µM 94.8% | [5]; [8] 98% | [5]; at 50.0 µM 96.7% | [6]; [8] 98% | [6]; at 50.0 µM 97.3%
